Experimental data taken from PubChem BioAssay (NCI).
This is part of a sample that, as a whole, favours compounds with a hit. Of some 83,000 tested, about 20% had one in any assay.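 Activity criterion: percent growth below 10, measured after cells in 96-well plates were exposed to a single compound concentration for 48 hours.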 The source made the active and inactive calls.

Legend:
Test in all cases: NCI-60 one-dose screen, 48 h (100 = growth as untreated, 0 = no growth, -100 = all killed)
Details in all cases: 10 µM unless noted
HCT-15 colon = system: HCT-15 colon
HT29 colon = system: HT29 colon
SNB-75 CNS = system: SNB-75 CNS
SNB-19 CNS = system: SNB-19 CNS
U251 CNS = system: U251 CNS
PC-3 prostate = system: PC-3 prostate
SK-MEL-5 melanoma = system: SK-MEL-5 melanoma
UACC-62 melanoma = system: UACC-62 melanoma
LOX IMVI melanoma = system: LOX IMVI melanoma
SK-MEL-28 melanoma = system: SK-MEL-28 melanoma
EKVX NSCLC = system: EKVX NSCLC
SN12C renal = system: SN12C renal
UO-31 renal = system: UO-31 renal
TK-10 renal = system: TK-10 renal
ACHN renal = system: ACHN renal
CAKI-1 renal = system: CAKI-1 renal
A498 renal = system: A498 renal
CCRF-CEM leukemia = system: CCRF-CEM leukemia
MOLT-4 leukemia = system: MOLT-4 leukemia

Measured: growth

COc1cc2nc(Nc3cccc(Cl)c3)nc(N)c2cc1OC
active: HCT-15 colon 6.41% | HT29 colon 6.72% | CCRF-CEM leukemia -81.3%
inactive: SNB-75 CNS 94.5% | SNB-19 CNS 106% | U251 CNS 66.4% | PC-3 prostate 53.9% | SK-MEL-5 melanoma 64.5% | UACC-62 melanoma 96.3% | LOX IMVI melanoma 59.8% | SK-MEL-28 melanoma 83.8% | EKVX NSCLC 111% | SN12C renal 79.3% | UO-31 renal 75.3% | TK-10 renal 91.9% | ACHN renal 95.8% | CAKI-1 renal 146% | A498 renal 63.5% | MOLT-4 leukemia 53.7%

C=C1CC[C@@H]2[C@](C)(COC(C)=O)[C@H](OC(C)=O)CC[C@@]2(C)[C@@H]1C/C=C1/C(=O)OC[C@H]1OC(C)=O
inactive: SNB-75 CNS 44.9% | SNB-19 CNS 83% | U251 CNS 54% | PC-3 prostate 88.5% | SK-MEL-5 melanoma 56.2% | UACC-62 melanoma 29.7% | SK-MEL-28 melanoma 37.8% | EKVX NSCLC 103% | SN12C renal 33.4% | UO-31 renal 62.8% | TK-10 renal 16.9% | ACHN renal 19.5% | CAKI-1 renal 81.5% | A498 renal 90.6%
active: HCT-15 colon -23% | HT29 colon -39.4% | LOX IMVI melanoma -74.4% | CCRF-CEM leukemia -11.4% | MOLT-4 leukemia -6.05%

Nc1ccc(S(=O)(=O)O)c2cc(S(=O)(=O)O)cc(O)c12
inactive: HCT-15 colon 101% | HT29 colon 108% | SNB-75 CNS 113% | SNB-19 CNS 105% | U251 CNS 108% | PC-3 prostate 97.8% | SK-MEL-5 melanoma 103% | UACC-62 melanoma 112% | LOX IMVI melanoma 90.2% | SK-MEL-28 melanoma 97.1% | EKVX NSCLC 101% | SN12C renal 102% | UO-31 renal 107% | TK-10 renal 105% | ACHN renal 104% | CAKI-1 renal 100% | A498 renal 107% | CCRF-CEM leukemia 102% | MOLT-4 leukemia 101%

COc1ccc(F)c(F)c1C(=O)c1cnc(NC2CCN(S(C)(=O)=O)CC2)nc1N
inactive: SNB-19 CNS 12.6% | SN12C renal 14.5% | CAKI-1 renal 13.1%
active: HCT-15 colon 3.08% | HT29 colon -25.5% | SNB-75 CNS -66.1% | U251 CNS 0.678% | PC-3 prostate 0.205% | SK-MEL-5 melanoma -42.1% | UACC-62 melanoma -44.5% | LOX IMVI melanoma 6.39% | SK-MEL-28 melanoma -35.3% | EKVX NSCLC 2.22% | UO-31 renal -3.94% | TK-10 renal -7.34% | ACHN renal 5.94% | A498 renal -53.4% | CCRF-CEM leukemia 7.13% | MOLT-4 leukemia 6.48%

C[C@@]1(C(=O)Nc2ccc(F)nc2)CCCN1c1nc(Nc2cc(C3CC3)[nH]n2)c2cccn2n1
active: HT29 colon -31.8% | SNB-75 CNS -53.2% | LOX IMVI melanoma -35.5% | UO-31 renal 2.07% | CAKI-1 renal -17.7% | A498 renal -41.7%
inactive: HCT-15 colon 26.5% | SNB-19 CNS 55.2% | U251 CNS 32.3% | PC-3 prostate 30.8% | SK-MEL-5 melanoma 48.1% | UACC-62 melanoma 17.5% | SK-MEL-28 melanoma 43.6% | EKVX NSCLC 46.2% | SN12C renal 34.6% | TK-10 renal 35.9% | ACHN renal 25.7% | CCRF-CEM leukemia 44% | MOLT-4 leukemia 30.3%

C[C@@H]1COC(Nc2ccc3ncnc(Nc4ccc(OCc5nccs5)c(Cl)c4)c3c2)=N1
inactive: HCT-15 colon 29.2% | HT29 colon 14.8% | SNB-75 CNS 27.9% | SNB-19 CNS 67.8% | U251 CNS 42.3% | UACC-62 melanoma 23.5% | LOX IMVI melanoma 17.8% | SK-MEL-28 melanoma 29.8% | EKVX NSCLC 32.2% | SN12C renal 53.8% | UO-31 renal 18.7% | TK-10 renal 20.4% | ACHN renal 23.3% | CAKI-1 renal 36.4% | A498 renal 22.5% | CCRF-CEM leukemia 24.7% | MOLT-4 leukemia 18.4%
active: PC-3 prostate 8.43% | SK-MEL-5 melanoma -39%

CN1CCN(CCOc2cc(OC3CCOCC3)c3c(Nc4c(Cl)ccc5c4OCO5)ncnc3c2)CC1
active: HT29 colon 7.45% | SNB-75 CNS -17.7% | TK-10 renal 5.06%
inactive: HCT-15 colon 54.6% | SNB-19 CNS 54.6% | U251 CNS 67.3% | PC-3 prostate 71% | SK-MEL-5 melanoma 87.4% | UACC-62 melanoma 99.6% | LOX IMVI melanoma 15.5% | SK-MEL-28 melanoma 104% | EKVX NSCLC 43.8% | SN12C renal 46.1% | UO-31 renal 17.7% | ACHN renal 12.5% | CAKI-1 renal 21.7% | A498 renal 49.4% | CCRF-CEM leukemia 84.3% | MOLT-4 leukemia 56.2%

CC/C=C\C[C@H]1C/C=C2/C(=O)C=C[C@@H]2C/C=C\CCCC(=O)O1
active: HCT-15 colon -33.8% | HT29 colon -29.2% | U251 CNS -80.9% | PC-3 prostate -42.6% | SK-MEL-5 melanoma -88.4% | UACC-62 melanoma -57.6% | LOX IMVI melanoma -76.1% | SK-MEL-28 melanoma -28.6% | SN12C renal -27.8% | UO-31 renal -90.3% | TK-10 renal -38.3% | ACHN renal -89.3% | CAKI-1 renal -35.8% | A498 renal -50.6% | CCRF-CEM leukemia -14.5% | MOLT-4 leukemia -4.8%
inactive: SNB-75 CNS 47% | SNB-19 CNS 12.6% | EKVX NSCLC 11.8%

NC1(C(=O)N[C@@H](CCO)c2ccc(Cl)cc2)CCN(c2ncnc3[nH]ccc23)CC1
active: SNB-75 CNS -46.8% | UACC-62 melanoma -15.6% | A498 renal -46.2%
inactive: HCT-15 colon 58.1% | HT29 colon 23.5% | SNB-19 CNS 43.5% | U251 CNS 34.6% | PC-3 prostate 49.8% | SK-MEL-5 melanoma 70.5% | LOX IMVI melanoma 40.3% | SK-MEL-28 melanoma 24.7% | EKVX NSCLC 61.9% | SN12C renal 55.6% | UO-31 renal 17.5% | TK-10 renal 13.7% | ACHN renal 53.4% | CAKI-1 renal 34.4% | CCRF-CEM leukemia 41.6% | MOLT-4 leukemia 11.4%

COc1cc2ncnc(Oc3cccc(NC(=O)Nc4cc(C(C)(C)C(F)(F)F)on4)c3)c2cc1OC
active: HT29 colon 6.54% | SK-MEL-5 melanoma 0.0888% | UACC-62 melanoma -10.5% | LOX IMVI melanoma 0.911% | SK-MEL-28 melanoma -3.09% | UO-31 renal -0.0562% | TK-10 renal -7.18% | ACHN renal 3.9% | CAKI-1 renal 8.99% | A498 renal -24.9%
inactive: HCT-15 colon 22.4% | SNB-75 CNS 38.1% | SNB-19 CNS 74.9% | U251 CNS 50.8% | PC-3 prostate 35.1% | EKVX NSCLC 26.1% | SN12C renal 21.1% | CCRF-CEM leukemia 39.7% | MOLT-4 leukemia 13.3%

Brc1ccc([I+]c2ccc(Br)cc2)cc1
inactive: HCT-15 colon 49.3% | PC-3 prostate 24.7% | UACC-62 melanoma 27% | LOX IMVI melanoma 20.4% | EKVX NSCLC 19.3% | UO-31 renal 51.2% | ACHN renal 39% | CAKI-1 renal 51.2% | A498 renal 71.6% | CCRF-CEM leukemia 20.3% | MOLT-4 leukemia 19.9%
active: HT29 colon 5.37% | SNB-75 CNS -82.2% | SNB-19 CNS -92.4% | U251 CNS -85% | SK-MEL-5 melanoma -82.9% | SK-MEL-28 melanoma -14.6% | SN12C renal -26.9% | TK-10 renal -18%

CCOC(=O)c1sc(NC(=O)COc2ccc(/C=C3\Cc4ccc(Cl)cc4C3=O)cc2)nc1C
active: UO-31 renal -77.3%
inactive: HCT-15 colon 120% | HT29 colon 116% | SNB-75 CNS 95.8% | SNB-19 CNS 102% | U251 CNS 99.2% | PC-3 prostate 97% | SK-MEL-5 melanoma 106% | UACC-62 melanoma 93.4% | LOX IMVI melanoma 97.9% | SK-MEL-28 melanoma 127% | EKVX NSCLC 111% | SN12C renal 102% | TK-10 renal 149% | ACHN renal 102% | CAKI-1 renal 96.1% | A498 renal 143% | CCRF-CEM leukemia 101% | MOLT-4 leukemia 60.6%

COc1cc(Nc2c(C#N)cnc3cc(OCCCN4CCN(C)CC4)c(OC)cc23)c(Cl)cc1Cl
inactive: HCT-15 colon 57.5% | HT29 colon 10.3% | SNB-75 CNS 87.6% | SNB-19 CNS 70.4% | U251 CNS 65% | PC-3 prostate 84.7% | SK-MEL-5 melanoma 62.5% | LOX IMVI melanoma 33.1% | SK-MEL-28 melanoma 19.3% | EKVX NSCLC 54.9% | SN12C renal 51.9% | UO-31 renal 38.1% | TK-10 renal 29.8% | ACHN renal 27.3% | CAKI-1 renal 31% | A498 renal 78.3% | CCRF-CEM leukemia 38.9% | MOLT-4 leukemia 33.3%
active: UACC-62 melanoma 9.83%

CC(C)(C)OC(=O)N1CCC(O)[C@@H](O[Si](c2ccccc2)(c2ccccc2)C(C)(C)C)[C@H]1/C=C/c1ccccc1 (some centres undefined)
inactive: HCT-15 colon 41.1% | HT29 colon 37.9% | SNB-75 CNS 46.8% | SNB-19 CNS 58.5% | U251 CNS 44.4% | PC-3 prostate 14% | SK-MEL-5 melanoma 30.2% | UACC-62 melanoma 57.1% | LOX IMVI melanoma 61.4% | SK-MEL-28 melanoma 65.1% | EKVX NSCLC 40.7% | SN12C renal 73% | UO-31 renal 39.1% | TK-10 renal 66.1% | ACHN renal 41.1% | CAKI-1 renal 45.3% | A498 renal 68.2% | CCRF-CEM leukemia 46.4% | MOLT-4 leukemia 28%

O=c1[nH]ccc2c(S(=O)(=O)N3CCCNCC3)cccc12
inactive: HCT-15 colon 93.3% | HT29 colon 82.2% | SNB-75 CNS 54.6% | SNB-19 CNS 97.4% | U251 CNS 101% | PC-3 prostate 86.9% | SK-MEL-5 melanoma 109% | UACC-62 melanoma 70.1% | LOX IMVI melanoma 90.6% | SK-MEL-28 melanoma 67% | EKVX NSCLC 65.4% | SN12C renal 69.2% | UO-31 renal 40.6% | TK-10 renal 26% | ACHN renal 41.7% | CAKI-1 renal 55.5% | A498 renal 36.3% | CCRF-CEM leukemia 89.1% | MOLT-4 leukemia 84.9%

CCN(CCCOc1ccc2c(Nc3cc(CC(=O)Nc4cccc(F)c4)[nH]n3)ncnc2c1)CCOP(=O)(O)O
inactive: HCT-15 colon 84.7% | HT29 colon 30.5% | SNB-75 CNS 80.5% | SNB-19 CNS 71.1% | U251 CNS 71.8% | PC-3 prostate 80% | SK-MEL-5 melanoma 99.8% | UACC-62 melanoma 53.7% | LOX IMVI melanoma 42% | SK-MEL-28 melanoma 55.3% | EKVX NSCLC 99.3% | SN12C renal 79% | UO-31 renal 69.3% | TK-10 renal 83.9% | ACHN renal 95.5% | CAKI-1 renal 58.1% | A498 renal 98.4% | CCRF-CEM leukemia 51.4% | MOLT-4 leukemia 46.5%
